Results reported in PubChem BioAssay (NCATS).
“And” between values parts separate entries of the source, which are not always exact repeats. Equal values may be shown once. Records with an inconclusive call do not appear. A structure can be active in one record and inactive in another. Values without a mark were called inactive. The source made the active and inactive calls. Calls come from the whole dose curve; as a rule, active = well fitted inhibition curve with a large enough effect; inconclusive = small, poorly fitted or top-dose-only effect; inactive = flat fitted curve, though single readings scatter.

System: HEK293
Assay: Cytotoxic Profiling of Annotated Libraries Using Quantitative High-Throughput Screening (AID 1296008); note: nearly all actives have a fitted effect of over 60% in size
Conditions: Five cell lines viability, CellTiter-Glo ATP luminescence, 48-72 h; max response: active compounds read low
Description: Cell-based phenotypic screening is a commonly used approach to discover biological pathways, novel drug targets, chemical probes and high-quality hit-to-lead molecules. Many hits identified from high-throughput screening campaign are ruled out through a series of follow-up potency, selectivity/specificity, and cytotoxicity assays. Prioritization of molecules with little or no cytotoxicity for a more in-depth downstream evaluation influence the future direction of projects, so cytotoxicity profiling of the screening libraries at early stage is essential for increasing the likelihood of candidate success. […] For the annotated library, we also examined the primary targets and mechanistic pathways regularly associated with cell death. To our knowledge, this is the first study to use high-throughput screening to profile large libraries for cytotoxicity assessment in both normal and cancer cell lines. In summary, the results generated here constitutes a valuable resource for the scientific community and provides insight on identifying cytotoxic compounds with particular mechanisms of action, and prioritizing compounds with suitable cytotoxicity profile for further evaluation.
A pintool (Kalypsys) was used to transfer 23 nL of compound solution to the 1536-well assay plates. After 48 or 72 hr incubation at 37 degree Celsius, 5% CO2 and 95% humidity, 2.5 uL of CellTiter-Glo (Promega) was dispensed into each well using a dispenser (Aspect Automation, St. Paul, MN) with solenoid valves (Lee Valves, Westbrook CT). Plates were left at room temperature for 10 min before imaging the ATP-coupled luminescence using a ViewLux microplate imager (PerkinElmer, Waltham, MA).
% is set by controls: 0 for no effect and ±100 for the full control effect; potency is the fitted concentration of half-maximal effect.

Row | Structure (SMILES) | outcome | max response | Potency
1 | O=C(O)C(=O)c1cn(Cc2ccccc2)c2ccc(-c3ccc(OC(F)(F)F)cc3)cc12 | inactive | 3.18% | –
2 | CC(=O)[C@H]1CC[C@H]2[C@@H]3CC[C@H]4C[C@](C)(O)CC[C@]4(C)[C@H]3CC[C@]12C | inactive | – | –
3 | CC(C)(C)NCC(O)c1cc(Cl)c(N)c(Cl)c1 (stereo unspecified) | – | -10.9% | –
4 | Oc1ccc(Cl)cc1Cc1ccccc1 | – | -23% | 19.5 µM (active)
5 | NCC1(CC(=O)O)CCCCC1 | inactive | 4.46% | –
6 | Oc1ccccc1-c1ccccc1 | inactive | – | –
7 | CC(C)(N)Cc1ccc(Cl)cc1 | – | 3.33% | –
8 | Clc1ccc(COC(Cn2ccnc2)c2ccc(Cl)cc2Cl)cc1 (stereo unspecified) | – | -1.16% | –
9 | O=c1oc2ccccc2c(O)c1C(CC(O)c1ccc(-c2ccc(Br)cc2)cc1)c1ccccc1 (stereo unspecified) | inactive | – | –
10 | CCCC(C)(COC(N)=O)COC(=O)NC(C)C (stereo unspecified) | inactive | 0.0303% | –
11 | CNC(=O)c1ccc(N2C(=S)N(c3ccc(C#N)c(C(F)(F)F)c3)C(=O)C23CCC3)cc1F | inactive | -7.61% | –
12 | CC[C@@H](CO)NC(=O)[C@@H]1C=C2c3cccc4[nH]cc(c34)C[C@H]2N(C)C1 | – | -3.34% | –
13 | N[C@@H](Cc1ccc(N(CCCl)CCCl)cc1)C(=O)O | – | – | 20.9 µM (active)
14 | CCC(C(N)=O)N1CCCC1=O (stereo unspecified) | – | -1.93% | –
15 | O=C1CC[C@@]2(O)[C@H]3Cc4ccc(O)c5c4[C@@]2(CCN3CC2CC2)[C@H]1O5 | – | -3.14% and -3.82% | –
16 | C#CCN(C)[C@H](C)Cc1ccccc1 | inactive | -7.43% | –
17 | CN1C(=S)CN=C(c2ccccc2)c2cc(Cl)ccc21 | – | -23.9% | –

Row | Structure (SMILES) | outcome | max response | Potency
18 | NCCc1cc(O)c(O)cc1O | inactive | – | –
19 | O=C(NC(O)C(Cl)(Cl)Cl)NC(O)C(Cl)(Cl)Cl (stereo unspecified) | – | 0.365% | –
20 | COc1ccccc1N1CCNCC1 | inactive | – | –
21 | CNCC(O)c1ccc(O)cc1 (stereo unspecified) | – | -14.1% and 1.65% | –
22 | c1ccc2c(c1)OCC(C1=NCCN1)O2 (stereo unspecified) | – | – | 18.8 µM (active)
23 | Cc1ccc2c(c1)C1CN(C)CCC1N2 (stereo unspecified) | – | 1.62% | –
24 | Cn1cc(C2=C(c3cn(C4CCN(Cc5ccccn5)CC4)c4ccccc34)C(=O)NC2=O)c2ccccc21 | – | -3.71% and -0.888% | –
25 | CO[C@]12CC[C@@]3(C[C@@H]1[C@](C)(O)C(C)(C)C)[C@@H]1Cc4ccc(O)c5c4[C@@]3(CCN1CC1CC1)[C@H]2O5 | – | – | 21.5 µM (active)
26 | CC[C@@H](CO)NC(=O)[C@@H]1C=C2c3cccc4c3c(cn4C)C[C@H]2N(C)C1 | – | -25.3% | –
27 | C#CCOC(C(=O)OCCN(C)C)(c1ccccc1)c1ccccc1 | – | -8.54% | –
28 | COc1ccc(C(CN(C)C)C2(O)CCCCC2)cc1 (stereo unspecified) | inactive | 1.04% | –
29 | C[C@]12CC[C@H]3[C@@H](CCC4=CC(=O)CC[C@@H]43)[C@@H]1CC[C@@H]2OC(=O)CCc1ccccc1 | – | – | 23.7 µM (active)
30 | CC(C)=CC1C(C(=O)OCc2cccc(Oc3ccccc3)c2)C1(C)C (stereo unspecified) | inactive | – | –
31 | CCOC(=O)C1(c2ccccc2)CCN(CCC(C#N)(c2ccccc2)c2ccccc2)CC1 | – | – | 7.5 µM (active)
32 | C[C@@H]1[C@@H](C(=O)C[C@H]2O[C@@H]3O[C@]4(C)CC[C@@H]5[C@H](C)CC[C@@H]([C@H]2C)[C@@]35OO4)O[C@@H]2O[C@]3(C)CC[C@H]4[C@H](C)CC[C@@H]1[C@@]24OO3 | – | – | 0.332 µM (active)
33 | CN(C)CCc1ccc(O)cc1 | inactive | 4.35% | –
